BoNT-F LC inh = BoNT F light chain protease inhibition. actives 0.22% (n = 360,000). AID 588497. Multiplex microsphere protease cleavage assay, flow cytometry. inhibition, % at 10 µM; in the data active means inhibition above about 35%, passing the limit was not always enough; inconclusive means no clear call, values can overlap the other calls; further: plate controls were buffer without enzyme for full effect and enzyme alone for no effect
BoNT-A LC inh2 = inhibitors of Botulinum neurotoxin A light chain protease | inhibition, % at 10 µM | actives 0.17% (n = 360,000) | multiplex microsphere protease substrate cleavage, flow cytometry; further: plate controls were buffer without enzyme for full effect and enzyme alone for no effect
BJeLR lethal = kills HRASV12-expressing BJeLR cells; inhibition, % (concentration not given with the values); BJeLR (HRASV12) viability, CellTiter-Glo ATP luminescence, 48 h; actives 0.17% (n = 300,000); AID 1554; in the data active means inhibition above about 50%; inconclusive means no clear call, values can overlap the other calls
SARS 3CLpro inh = SARS-CoV 3CLpro protease inhibition | P0C6X7 | recombinant SARS-CoV 3CLpro, quenched FRET peptide cleavage | inhibition, % at 6 µM | actives 0.14% (n = 290,000); in the data active means inhibition above about 12%
Autofluor counter = counter-screen for toxin protease inhibitors: compound fluorescence; actives 3.1% (n = 360,000); fluorescence intensity (test concentration not listed); compound autofluorescence counterscreen, microsphere flow cytometry; hits give high values; in the data active means fluorescence intensity above about 16000; inconclusive means no clear call, values can overlap the other calls
Anthrax LF inh2 = blocks Bacillus anthracis lethal factor protease | actives 0.12% (n = 360,000) | P15917 | inhibition, % at 10 µM | multiplex microsphere protease cleavage assay, LF; further: plate controls were buffer without enzyme for full effect and enzyme alone for no effect
* = called active by the depositor; u = inconclusive; x = no result given; ! = not active in a repeat. Rows were chosen to be rich in hits. Some 3.6% of all compounds tested hit in one or more screens of this group. Unless noted, no stated cut-off is given here; in the data, active means inhibition above about 30%; inconclusive means no clear call, values can overlap the other calls; inactive means below that.

SMILES	BoNT-F LC inh	BoNT-A LC inh2	BJeLR lethal	SARS 3CLpro inh	Autofluor counter	Anthrax LF inh2
COCCn1nnnc1C(C(C)C)N(Cc1ccccc1)Cc1cc2cc(OC)ccc2[nH]c1=O (stereo unspecified)	4	1	x	2	5669	8
Cc1ccccc1OCC(O)Cn1c(SC(C)C)nc2c1c(=O)[nH]c(=O)n2C (stereo unspecified)	0	0	2	-6	5939	1
CC1CN(C2CCN(S(=O)(=O)c3ccccc3)CC2)CC(C)O1 (stereo unspecified)	0	4	1	-2	7570	4
COc1ccc(NC(=O)c2cc(C3CCCCN3C(=O)c3ccccc3)on2)c(C)c1 (stereo unspecified)	-2	0	x	x	3310	-1
O=c1cc2c(nn1Cc1ccccc1Cl)-c1ccccc1CC2	0	9	5	-6	3562	2
CCc1ccc(NC(=O)C2CCCN2c2nn3c(=O)cc(C)nc3s2)cc1 (stereo unspecified)	-6	0	0	-1	6226	-3
CCn1c(O)c(C=Nc2ccc(N3CCOCC3)cc2)c(=O)n(CC)c1=S	2	3	-8	5	9832	10
CCOC(=O)c1c(CN2CCN(C)CC2)oc2ccc(OC)cc12	2	2	-1	-4	16006	0
CCn1cc(C(=O)NCCCOC)c(=O)c2cc(S(=O)(=O)N3CCC(C)CC3)ccc21	-1	1	-2	4	4126	-4
COc1ccc(NC(=S)NNS(=O)(=O)c2ccc3ccccc3c2)c(OC)c1	-3	0	1	-5	4604	-5
COCC#Cc1ccc2c(c1)O[C@@H](CN(C)S(=O)(=O)c1cccc(F)c1)[C@@H](C)CN([C@H](C)CO)S2(=O)=O	2	0	x	x	3510	-2
O=C(Oc1ccc2c(=O)c(Oc3ccc4ccccc4c3)coc2c1)c1cncc(Br)c1	36*	0	27	-2	4480	1
CN(C)CCNc1nc(Oc2ccccc2)c2sccc2n1	-8	-1	x	x	3608	-2
CCCCNC(=S)N/N=C/c1ccc(C)s1	-12	u	-5	-3	24604*	-3
C=CCc1ccccc1OCC(O)CN1CCN(c2ccc(OC)cc2)CC1 (stereo unspecified)	-7	u	4	-1	23665*	-5
COc1ccc(NS(=O)(=O)c2ccc(SC)cc2)c(OC)c1	2	6	-10	-4	21230*	1
OC(COc1ccc2cc(Br)ccc2c1)CN1CCCC1 (stereo unspecified)	-5	-3	3	-6	23249*	-4
Nc1nc(N)c2cc(Sc3ccc4ccccc4c3)ccc2n1	x	x	60*	3	x	x
COCCOc1cc(NC(=O)c2cccc(OC)c2)c(Cl)cc1Cl	-6	0	-5	0	4804	4
COCCNc1nc2c(c(=O)n(Cc3cccc(Cl)c3)c(=O)n2C)n1C	7	-2	-6	1	5111	-2
O=C(c1ccccn1)N(c1ccccc1)C1(C(=O)NC2CCCCC2)CCCCC1	1	0	0	3	3849	0
O=C(NCC(=O)N(CCN1CCOCC1)C(C(=O)NC1CCCC1)c1ccccc1)c1cccs1 (stereo unspecified)	1	-1	9	6	4539	-1
Cc1cccc(-n2c(CCn3nc(C)c([N+](=O)[O-])c3C)n[nH]c2=S)c1	0	-1	3	-1	16467*	-3
CCOC(=O)c1c(C)[nH]c(C(=O)COC(=O)c2ccccn2)c1C	-1	2	-7	-1	19471*	-2
CN(C)CCO/N=C(\c1ccc(Br)cc1)c1cccnc1	u	-82	-9	x	21777*	-50
SMILES	BoNT-F LC inh	BoNT-A LC inh2	BJeLR lethal	SARS 3CLpro inh	Autofluor counter	Anthrax LF inh2
COc1cc(C)nc(NC(=O)NC(=O)c2ccc(C(F)(F)F)cc2)n1	6	2	-10	0	5427	0
NC(=O)c1ccccc1NC(=O)COc1ccc2c(c1)OCO2	-18	-3	-13	-2	3192	8
COC(=O)[C@H](Cc1ccccc1)NC(=O)NCCC1=CCCCC1	-2	u	7	7	24338*	0
Cc1cc(NO)nc(-c2ccc(Br)cc2)n1	-5	-3	12	2	24290*	-2
COc1ccc(CNC(=O)/C=C/c2cc([N+](=O)[O-])ccc2OC(F)F)cc1	-2	u	7	6	16762*	2
CCOC(=O)CSc1nc(C)c(C(C)=O)cc1C#N	-2	-3	-6	3	23558*	-1
CC12CCC(C)(O1)C1C(=O)N(c3nccs3)C(=O)C12 (stereo unspecified)	1	0	x	x	3406	-1
CC(C)N1CCN(C(=O)C2CCC(=O)N(CCc3cccc(F)c3)C2)CC1 (stereo unspecified)	-11	-3	3	-7	6010	-3
COc1ccccc1C(=O)N(CN1CCCC1=O)c1cccc(Cl)c1	2	1	3	-3	22324*	-2
COCCN(CCOC)C(=O)CC(=O)N(CCOC)CCOC	1	2	-5	5	19259*	1
CCn1cc(C(=O)NCc2ccccn2)c(=O)c2cc(S(=O)(=O)N3CCCCC3)ccc21	x	x	-2	-1	x	x
Cc1nc2ccccc2c(=O)n1-c1cccnc1	4	u	4	1	21722*	-2
Cc1cccc(/C=N\Nc2cn[nH]c(=O)c2Cl)c1	11	12	17	3	17627*	3
C=C(C)CSc1nnc(-c2ccc(OC)cc2)n1N	1	1	-5	0	19732*	1
COC(=O)c1cc(C(=O)OC)cc(N2C(=O)CC(NNC(=O)c3ccccc3Br)C2=O)c1 (stereo unspecified)	-8	-6	6	1	17445*	-8
COc1ccc(CCNC(=O)C(=O)NCc2ccc(C(C)C)cc2)cc1OC	-5	u	6	-1	24221*	-3
CC1CCN(C(=O)CSc2nc3ccccc3s2)CC1	0	1	-3	2	23396*	1
CC(C)(C)NC(=O)COC(=O)c1cncc(Br)c1	-6	2	0	3	2340	2
CC(C)Oc1ccccc1C1CC(=O)Nc2cc3c(cc21)OCCO3 (stereo unspecified)	-16	-7	64*	8	u	u
CCOc1ccc(C2c3cc(OC)c(OC)cc3CC(=O)N2c2ccccc2)cc1 (stereo unspecified)	7	5	7	-1	20080*	-1
Cc1cc(C(=O)Nc2ccccc2C(=O)O)ccc1NC(=O)COc1ccccc1Cl	-11	-1	-5	-1	6141	2
COCCOC(=O)C1=C(C)Nc2nc(C)nn2C1c1ccc(F)cc1 (stereo unspecified)	4	u	-6	1	18889*!	6
COCCn1c(N)c(Sc2ccccc2)c(=O)[nH]c1=O	-2	-1	-2	2	3979	3
CCN(CC)C(=O)COc1ccc(S(=O)(=O)N2CCCC2)cc1	u	-6	-2	-5	3877	-11

Bioassay records as filed in PubChem BioAssay.
